In PubChem BioAssay AID651661 (Broad Institute, 2012):
The campaign covered roughly 350,000 compounds. About 2,300 (0.66%) were called active. This is one part of a sample in which actives are shown more often than they occur.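 The calls were made as follows: active = mean inhibition of at least 50% after viability correction, with every replicate also passing that limit; inconclusive = mean reaches 50% but only one of two replicates passes; inactive = the rest.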

Experiment: EWS/Fli-driven NR0B1 reporter inhibitors, primary screen, A673 cells, NR0B1 luciferase, luminescence, MLPCN library (AID 651661);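 also: firefly luciferase signal divided by Alamar Blue viability fluorescence both relative to DMSO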
Conditions: viability-normalised, at 12.6 µM, hits give high values

Which inhibition does the source give for `C[C@H]1CN([C@@H](C)CO)S(=O)(=O)c2ccc(-c3cccc(C#N)c3)cc2O[C@H]1CN(C)C(=O)c1ccccc1` here?
The inhibition was 4.97% (inactive).

With `CCCN1C[C@@H](C)[C@@H](OC)CN(C)C(=O)c2cc(NC(=O)C3CCC3)ccc2OC[C@H]1C` as the compound, how does the inhibition read?
Its inhibition is 4.62% (inactive).

For `C[C@@H]1CCCCO[C@@H](CN(C)C(=O)c2ccccc2)[C@H](C)CN([C@@H](C)CO)C(=O)c2cc(NS(=O)(=O)c3cn(C)cn3)ccc2O1`, which inhibition is on record?
Its inhibition is -5.15% (inactive).

With `N#C[C@@H]1[C@@H](c2ccc(C#Cc3cccc(F)c3)cc2)[C@H](CO)N1C(=O)C1CCOCC1` as the compound, how does the inhibition read?
The inhibition was -36% (inactive).

With `COc1cc(Cn2c3ccc(NC(=O)CC(C)c4ccccc4)cc3c(=O)n2C)ccc1F` (stereo not given) as the compound, how does the inhibition read?
Its inhibition is 11% (inactive).

With `C[C@@H]1CCCCO[C@@H](CN(C)C(=O)Nc2ccc3c(c2)OCO3)[C@H](C)CN([C@H](C)CO)C(=O)c2cc(NC(=O)CCCN(C)C)ccc2O1` as the compound, how does the inhibition read?
The inhibition was -6.47% (inactive).

Which inhibition does the source give for `CC(C)C(=O)Nc1ccc2c(c1)C(=O)N(C)[C@H]1CC[C@H](CC(=O)NCc3ccc(F)cc3)O[C@H]1CO2` here?
Its inhibition is -4.82% (inactive).

For `CCCCCCCCn1c2c(c(=N)c3c1CCC3)CCCC2`, which inhibition is on record?
The inhibition was 55.8% (active).

With `C[C@@H]1CCCCO[C@H](CN(C)CC2CC2)[C@@H](C)CN([C@H](C)CO)C(=O)c2cc(NC(=O)Nc3ccc(F)cc3)ccc2O1` as the compound, how does the inhibition read?
Its inhibition is -1.94% (inactive).

With `COc1ccc2c3c(n(C)c2c1)[C@H](CO)N(S(=O)(=O)c1ccc(C)cc1)CC31CN(C(=O)c2ccccn2)C1` as the compound, how does the inhibition read?
The inhibition was -3.69% (inactive).

For `COC(=O)C[C@H]1C=C[C@H](NC(=O)Nc2ccc(C(F)(F)F)cc2)[C@@H](CO)O1`, which inhibition is on record?
Its inhibition is -13.7% (inactive).

Which inhibition does the source give for `CC(C)OCCCNC(=O)CN1C(=O)/C(=C/c2ccccc2F)Oc2ccccc21` here?
Its inhibition is -9.7% (inactive).

With `C[C@@H]1CCCCO[C@@H](CN(C)Cc2ccc(C(F)(F)F)cc2)[C@@H](C)CN([C@H](C)CO)C(=O)c2cc(NC(=O)Nc3ccccc3)ccc2O1` as the compound, how does the inhibition read?
The inhibition was -6.47% (inactive).

With `CCOc1cc(/C=C(/C#N)c2ccc(Cl)cc2)cc(Cl)c1OCC(=O)O` as the compound, how does the inhibition read?
Its inhibition is 67.4% (active).

With `C[C@H]1CN([C@@H](C)CO)C(=O)c2cc(-c3ccncc3)cnc2O[C@@H]1CN(C)C(=O)c1cccc(F)c1` as the compound, how does the inhibition read?
The inhibition was -6.09% (inactive).

Which inhibition does the source give for `C[C@@H]1CCCCO[C@@H](CN(C)Cc2ccc3c(c2)OCO3)[C@@H](C)CN([C@@H](C)CO)C(=O)c2cc(NC(=O)Nc3ccccc3)ccc2O1` here?
The inhibition was -8.42% (inactive).

Which inhibition does the source give for `C[C@H]1CN([C@@H](C)CO)S(=O)(=O)c2ccc(C#Cc3ccncc3)cc2O[C@@H]1CN(C)C(=O)Nc1ccc2c(c1)OCO2` here?
The inhibition was 55.5% (active).

For `Oc1c(Cl)cc(Cl)c(Cl)c1Cc1c(O)c(Cl)cc(Cl)c1Cl`, which inhibition is on record?
The inhibition was 50.1% (active).

For `CCN(CC)CCNC(=O)c1ccc(NC(=O)c2cc(-c3ccncc3)nc3ccccc23)cc1`, which inhibition is on record?
The inhibition was 8.49% (inactive).

Which inhibition does the source give for `Cc1ccc(-c2nc3ccc(Br)cn3c2Cc2ccccc2C(F)(F)F)cc1` here?
Its inhibition is -71.5% (inactive).

Which inhibition does the source give for `CC[C@]1(O)CC2CN(CCc3c([nH]c4ccccc34)[C@@](C(=O)OC)(c3cc4c(cc3OC)N(C=O)[C@H]3[C@@](O)(C(=O)OC)[C@H](OC(C)=O)[C@]5(CC)C=CCN6CC[C@]43[C@@H]65)C2)C1` (stereo not given in full) here?
Its inhibition is 61.7% (active).

Which inhibition does the source give for `Cc1ccc(C)c(Cn2nnc3c(=O)[nH]c(C(=O)Nc4ccc(F)cc4)nc32)c1` here?
Its inhibition is -4.91% (inactive).

Which inhibition does the source give for `Cc1ccc(-c2nc3ccc(Cl)cn3c2Cc2ccccc2)cc1` here?
The inhibition was -80.4% (inactive).

Which inhibition does the source give for `CC1(C(=O)NCc2ccc(F)c(F)c2)Cc2c(-c3ccc4c(c3)OCO4)ccnc2O1` (stereo not given) here?
The inhibition was 60.1% (active).

With `COc1ccc(/C=C2\SC(=S)N(CCC(=O)N3CCOCC3)C2=O)cc1OC` as the compound, how does the inhibition read?
Its inhibition is 0.114% (inactive).

With `C[C@H](CO)N1C[C@H](C)[C@H](CN(C)C(=O)Nc2ccc3c(c2)OCO3)Oc2cc(C#Cc3ccncc3)ccc2S1(=O)=O` as the compound, how does the inhibition read?
Its inhibition is 22.2% (inactive).

With `COc1ccc2c3c(n(C)c2c1)[C@@H](CO)N(C(=O)c1ccccn1)CC31CN(C)C1` as the compound, how does the inhibition read?
Its inhibition is 2.95% (inactive).

With `CO[C@H]1CN(C)C(=O)c2ccc(NC(=O)NC(C)C)cc2OC[C@@H](C)N(C(=O)CN(C)C)C[C@H]1C` as the compound, how does the inhibition read?
The inhibition was 8.16% (inactive).

With `CCC(=O)Nc1ccc2c(c1)C(=O)N(C)[C@H]1CC[C@H](CC(=O)NC3Cc4ccccc4C3)O[C@H]1CO2` as the compound, how does the inhibition read?
The inhibition was 4.71% (inactive).

For `O=C(C1CCOCC1)N1CC(=O)N2[C@H](CO)[C@H](c3ccc(C#Cc4cccc(F)c4)cc3)[C@H]2C1`, which inhibition is on record?
The inhibition was 3.5% (inactive).

Which inhibition does the source give for `Cc1ccc(S(=O)(=O)NC[C@H]2CC[C@@H]3[C@@H](CN3Cc3ccccc3C(=O)O)O2)cc1` here?
The inhibition was 4.08% (inactive).

Which inhibition does the source give for `N#CCSc1nc(-c2ccccc2)nc2ccc(F)cc12` here?
The inhibition was 19.1% (inactive).

With `CCCN(C)C[C@@H]1OCc2cnnn2CCCC(=O)N([C@H](C)CO)C[C@@H]1C` as the compound, how does the inhibition read?
Its inhibition is 0.738% (inactive).

Which inhibition does the source give for `O=C(CCl)N(Cc1cccc([N+](=O)[O-])c1)c1cccc(Cl)c1` here?
The inhibition was 60% (active).

With `C[C@@H]1CN([C@H](C)CO)C(=O)c2cc(NC(=O)Nc3ccc4c(c3)OCO4)ccc2O[C@@H](C)CCCCO[C@@H]1CN(C)Cc1ccc2c(c1)OCO2` as the compound, how does the inhibition read?
The inhibition was 11.6% (inactive).

For `O=C(C1CCC1)N1CCN(c2ccccc2)CC1`, which inhibition is on record?
The inhibition was -2.08% (inactive).

For `CO[C@H]1CN(C)C(=O)c2ccc(NC(C)=O)cc2OC[C@H](C)N(C(=O)Cc2ccccn2)C[C@@H]1C`, which inhibition is on record?
The inhibition was -1.41% (inactive).

For `Cc1cccc(NS(=O)(=O)c2ccc(-c3cnc(C4CC4)o3)cc2)c1`, which inhibition is on record?
The inhibition was 53.1% (active).

Which inhibition does the source give for `COc1ccccc1S(=O)(=O)N[C@@H]1CC[C@H](CCn2cc(C3CCCC3)nn2)O[C@H]1CO` here?
Its inhibition is -6.51% (inactive).

For `CN(C)C(=O)[C@@H]1[C@@H](CO)[C@@H]2Cn3c(ccc(C4=CCCC4)c3=O)[C@H]1N2Cc1ccccn1`, which inhibition is on record?
Its inhibition is -3.42% (inactive).

Which inhibition does the source give for `COCC(=O)N1[C@H](CO)[C@H](c2ccccc2)C12CN(C(=O)NC1CCCCC1)C2` here?
Its inhibition is -12.4% (inactive).

Which inhibition does the source give for `Cc1ccccc1S(=O)(=O)N1C[C@@H]2N[C@H](C1)C2c1ccc(-c2cccc(C(=O)N(C)C)c2)cc1` (stereo not given in full) here?
Its inhibition is -5.91% (inactive).

Which inhibition does the source give for `COC(=O)C[C@H]1CC[C@H]2[C@@H](COc3ccc(NC(=O)Nc4cccc(F)c4)cc3C(=O)N2C)O1` here?
The inhibition was -0.36% (inactive).

With `CCOC(=O)c1c(C)[nH]c(C(=O)OCC(=O)c2ccc(OC)cc2OC)c1C` as the compound, how does the inhibition read?
Its inhibition is -15.3% (inactive).

For `COc1ccc(OC)c(NC(=O)c2sc3nc(C)cc(C)c3c2N)c1`, which inhibition is on record?
The inhibition was -6% (inactive).

Which inhibition does the source give for `O=C(NCc1cccc(F)c1)[C@H]1[C@H](CO)[C@H]2Cn3c(cccc3=O)[C@@H]1N2` here?
The inhibition was -7.63% (inactive).

For `C[C@@H]1CN([C@H](C)CO)C(=O)Cc2cc(NC(=O)Nc3cccc4ccccc34)ccc2O[C@@H]1CN(C)Cc1ccc(C(F)(F)F)cc1`, which inhibition is on record?
The inhibition was -4.39% (inactive).

With `CO[C@@H]1CN(C)C(=O)c2cc(NC(=O)C3CC3)ccc2OC[C@H](C)N(CC2CC2)C[C@H]1C` as the compound, how does the inhibition read?
Its inhibition is -3.56% (inactive).

For `CCNC(=O)Nc1ccc2c(c1)C(=O)N(C)[C@H]1CC[C@@H](CC(=O)N[C@H](C)c3ccccc3)O[C@@H]1CO2`, which inhibition is on record?
The inhibition was 0.627% (inactive).

With `O=C(Nc1ccc(F)cc1)N1CCCCN2[C@H](CO)[C@H](c3ccc(C#Cc4ccccc4)cc3)[C@H]2C1` as the compound, how does the inhibition read?
The inhibition was 84.6% (active).

For `Cn1cnc(S(=O)(=O)N[C@H]2C=C[C@H](CC(=O)NCC3CCCCC3)O[C@@H]2CO)c1`, which inhibition is on record?
The inhibition was -0.245% (inactive).

Which inhibition does the source give for `C[C@H]1CN([C@@H](C)CO)C(=O)c2cc(C3=CCCC3)cnc2O[C@@H]1CN(C)Cc1cccnc1` here?
The inhibition was -9.75% (inactive).

Which inhibition does the source give for `Cc1ccc2nc(-c3ccncc3)cc(C(=O)Nc3ccc(OC(F)F)cc3)c2c1` here?
Its inhibition is 54% (active).

With `COc1ccc2c3c(n(C)c2c1)[C@@H](CO)N(C)CC31CN(S(=O)(=O)c2cccs2)C1` as the compound, how does the inhibition read?
The inhibition was 3.63% (inactive).

For `O=C(CCl)Nc1ccc(Sc2ccc(NC(=O)CCl)cc2)cc1`, which inhibition is on record?
The inhibition was 66.1% (active).

Which inhibition does the source give for `CC(C)CN(C[C@@H]1N[C@@H](CO)[C@H]1c1ccccc1)C(=O)CN(C)C` here?
Its inhibition is 4.89% (inactive).

Which inhibition does the source give for `CO[C@H]1CN(C)C(=O)c2ccc(NS(=O)(=O)c3ccccc3)cc2OC[C@H](C)N(Cc2nccs2)C[C@@H]1C` here?
The inhibition was 3.5% (inactive).

Which inhibition does the source give for `COc1ccccc1-n1ccnc1SCC(=O)NC(C)(C)C` here?
The inhibition was 0.699% (inactive).

For `Cc1nc(N2[C@H](CO)[C@H](c3ccccc3)[C@H]2CNCC2CCCCC2)sc1C`, which inhibition is on record?
Its inhibition is -4.86% (inactive).

With `COc1ccc(-c2csc3ncnc(N4CCN(S(=O)(=O)c5ccccc5C#N)CC4)c23)cc1` as the compound, how does the inhibition read?
Its inhibition is 22.1% (inactive).

With `CCCc1cc(=O)[nH]c(SCC(=O)N2C(C)CCCC2C)n1` (stereo not given) as the compound, how does the inhibition read?
Its inhibition is -0.113% (inactive).

With `C[C@H]1CN([C@@H](C)CO)C(=O)Cc2cc(NC(=O)CCCCCC(=O)Nc3ccccc3N)ccc2O[C@@H]1CN(C)Cc1ccncc1` as the compound, how does the inhibition read?
Its inhibition is -9.64% (inactive).

With `CCOc1ncccc1C(=O)Nc1ccc2c(c1)OCCO2` as the compound, how does the inhibition read?
Its inhibition is -5.13% (inactive).

Which inhibition does the source give for `COC(=O)c1ccc(NCc2cc(O)ccc2O)cc1` here?
The inhibition was 61.8% (active).

With `COC(=O)C[C@@H]1CC[C@@H]2[C@H](COc3ccc(NC(=O)c4cccc(F)c4)cc3C(=O)N2C)O1` as the compound, how does the inhibition read?
The inhibition was 61.7% (active).

Which inhibition does the source give for `C[C@H](CO)N1C[C@H](C)[C@@H](CN(C)C(=O)Nc2ccc(F)cc2)OCCCC[C@H](C)Oc2ccc(NC(=O)c3ccncc3)cc2C1=O` here?
The inhibition was -7.08% (inactive).

Which inhibition does the source give for `COc1ccc(NC(=O)C2Cc3c(-c4ccc5c(c4)OCO5)ccnc3O2)cn1` (stereo not given) here?
The inhibition was 52.6% (active).

With `CC(=O)Nc1ccc2c(c1)C(=O)N(C)[C@H]1CC[C@H](CC(=O)NCc3ccccc3Cl)O[C@H]1CO2` as the compound, how does the inhibition read?
Its inhibition is -1.68% (inactive).

For `COc1ccc(NC(=O)C2Cc3c(-c4ccc(Cl)cc4)ccnc3O2)cc1` (stereo not given), which inhibition is on record?
The inhibition was -1.76% (inactive).

For `CCC(=O)Nc1ccc(Nc2nc(Cl)nc(Nc3ccc(NC(=O)CC)cc3)n2)cc1`, which inhibition is on record?
Its inhibition is 7.36% (inactive).

For `O=C(C1CCOCC1)N1C[C@H]2[C@@H](c3ccccc31)[C@@H](CO)N2Cc1ccccc1`, which inhibition is on record?
The inhibition was 2.37% (inactive).

With `CC(=O)N1[C@H](C(=O)N(C)C)[C@@H](CO)[C@@H]2Cn3c(ccc(-c4ccccc4)c3=O)[C@@H]21` as the compound, how does the inhibition read?
The inhibition was 0.262% (inactive).

With `O=C(Cc1ccccn1)N1CC(=O)N2[C@H](CO)[C@H](c3ccc(C#CCC4CCCC4)cc3)[C@@H]2C1` as the compound, how does the inhibition read?
The inhibition was -3.29% (inactive).

With `COC(=O)C[C@@H]1C[C@H]2c3cc(NC(=O)Nc4ccc(F)cc4)ccc3O[C@H]2[C@@H](CO)O1` as the compound, how does the inhibition read?
Its inhibition is 6.58% (inactive).

Which inhibition does the source give for `COc1ccc(/C=C/C(=O)OCC(=O)NC2CCCCCC2)cc1OC` here?
The inhibition was -1.04% (inactive).
